The nature of test [1]: A CellTox Green Cytotoxicity Assay to monitor cytotoxicity in HEK293 cells - 32 hour (AID 1224881). Also: nearly all actives have a fitted effect of over 40% in size. An outline of the steps:
(§1)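 Cytotoxicity was tracked continuously in HEK293 cells by a DNA-binding dye excluded from viable cells. Compounds were transferred in DMSO 5 h after seeding; fluorescence was recorded at intervals up to 40 h.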

A short description of test [2]: A CellTox Green Cytotoxicity Assay to monitor cytotoxicity in HepG2 cells - 0 hour (AID 1224882). Also: nearly all actives have a fitted effect of over 35% in size. An outline of the steps:
(§2)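 Real-time, homogeneous cytotoxicity readout: dead-cell DNA staining by CellTox Green in HepG2 monolayers, fluorescence measured at timed intervals up to 40 h of continuous compound exposure.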

Test [3] in a line: A CellTox Green Cytotoxicity Assay to monitor cytotoxicity in HepG2 cells - 32 hour (AID 1224883). Also: nearly all actives have a fitted effect of over 50% in size. Also: potency is read from the fitted curve at half-maximal effect. An outline of the steps:
as §2

A short description of test [4]: A CellTox Green Cytotoxicity Assay to monitor cytotoxicity in HEK293 cells - 8 hour (AID 1224884). Also: nearly all actives have a fitted effect of over 35% in size. The method, boiled down: as §1
Test [5] in a line: qHTS RealTime-Glo MT Cell Viability Assay in HepG2 cells - 16 hour (AID 1224885). Also: nearly all actives have a fitted effect of over 50% in size. The method, boiled down: (§3)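 Viability was tracked continuously by NanoLuc luminescence from prosubstrate reduced by living HepG2 cells, at successive time points over 40 h of compound exposure. Cells with reagent were preincubated 5 h at 37 °C before compound addition.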
A general note: Quantitative high-throughput screening tests each substance at several concentrations.

The nature of test [6]: qHTS RealTime-Glo MT Cell Viability Assay in HEK293 cells - 24 hour (AID 1224886). Also: top concentration of the series differs between compounds; nearly all actives have a fitted effect of over 50% in size. An outline of the steps: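 Viability tracked continuously by luminescence as live cells reduce a prosubstrate for NanoLuc; HEK293 cells preincubated 5 h, compound-treated at 37 C, and read at 0, 8, 16, 24, 32 and 40 h.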
A short description of test [7]: qHTS RealTime-Glo MT Cell Viability Assay in HEK293 cells - 8 hour (AID 1224887). Also: top concentration of the series differs between compounds; nearly all actives have a fitted effect of over 50% in size. An outline of the steps: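 Nonlytic bioluminescent viability monitoring. HEK293 at 600 cells/well with reagent; 5 h settle; compound transfer by pintool; plates held at 37 C and read at set time points.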
A short description of test [8]: A CellTox Green Cytotoxicity Assay to monitor cytotoxicity in HEK293 cells - 16 hour (AID 1224888). Also: nearly all actives have a fitted effect of over 35% in size. The method, boiled down:
as §1

Test [9] is described as follows: qHTS RealTime-Glo MT Cell Viability Assay in HepG2 cells - 0 hour (AID 1224889). Also: nearly all actives have a fitted effect of over 50% in size. An outline of the steps: as §3
A short description of test [10]: qHTS assay to identify small molecule antagonists of the estrogen receptor alpha (ER-alpha) signaling pathway using the BG1 cell line in the presence of 0.1 nM 17-beta-estradiol - cell viability counter screen (AID 1259241). Also: nearly all actives have a fitted effect of over 40% in size. The method, boiled down: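 In this screen, hormone-deprived VM7Luc4E2 cells were seeded at 4,000 per well, dosed with compound and 0.1 nM estradiol final, and incubated 22 hr at 37C and 5% CO2; fluorogenic live-cell protease signal reported viability.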

Test [11] is described as follows: qHTS assay to identify small molecule antagonists of the androgen receptor (AR) signaling pathway using the MDA cell line in the presence of 0.5 nM R1881 - cell viability counter screen (AID 1259242). Also: nearly all actives have a fitted effect of over 45% in size. Also: potency is read from the fitted curve at half-maximal effect. An outline of the steps:
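Cytotoxicity toward MDA-kb2 cells is measured by CellTiter-Fluor live-cell protease fluorescence after 16 hr compound exposure at 37C in the presence of 0.5 nM R1881 stimulator.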

Test [12] is described as follows: qHTS assay to identify small molecule phospholipidosis (PLD) inducers (AID 1259344; active = well fitted curve in the direction sought with a large enough effect; an effect the other way counts as inactive or inconclusive; also: potency is read from the fitted curve at half-maximal effect). An outline of the steps: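 Fluorescent phospholipid staining (LipidTOX Red) measured by automated microscopy in fixed HepG2 cells after 24 h treatment; nuclei counterstained with Hoechst 33342; amiodarone as reference inducer.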
A short description of test [13]: qHTS assay to identify small molecule HDAC inhibitors (AID 1259364). Also: top concentration of the series differs between compounds; nearly all actives have a fitted effect of over 45% in size. The method, boiled down: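 Homogeneous cell-based luminescent assay of endogenous class I/II HDAC activity; HCT-116 cells, 2 h compound exposure, 30 min HDAC-Glo development at RT.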
Test [14] in a line: qHTS assay to identify small molecule HDAC inhibitors - cell viability counter screen (AID 1259365). An outline of the steps: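 Measured quantity is CellTiter-Glo luminescence from wild-type HCT-116 cells after compound incubation of 2hr at 37C, 5% CO2; reagent developed 30min at room temperature.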
A short description of test [15]: qHTS assay to identify small molecule agonists of the sonic hedgehog signaling (Shh) pathway - cell viability counter screen (AID 1259366). Also: nearly all actives have a fitted effect of over 50% in size. An outline of the steps:
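In quantitative high-throughput format, 3T3 Gli1-Luc cells were exposed to compounds for 24hr and multiplexed for viability using CellTiter-Fluor, incubated 1hr at 37C before the fluorescence read.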

Test [16] is described as follows: qHTS assay to identify small molecule agonists of the sonic hedgehog signaling (Shh) pathway (AID 1259368; calls by dose curve;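 also: NIH/3T3-derived 3T3Gli1-Luc cells carrying a stable Gli1-driven firefly luciferase reporter; series mostly up to about 92 µM; nearly all actives have a fitted effect of over 15% in size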). An outline of the steps: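 Steps: seed 3T3 Gli1-Luc cells, incubate 4 hr at 37 C, pin-transfer compounds in DMSO alongside a positive control, incubate 24 hr, add luciferase detection reagent, wait 30 min at room temperature, read luminescence.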
Test [17] can be described thus: qHTS assay to identify small molecule antagonists of the sonic hedgehog signaling (Shh) pathway - cell viability counter screen (AID 1259367). Also: nearly all actives have a fitted effect of over 55% in size. Also: potency is read from the fitted curve at half-maximal effect. The method, boiled down:
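Using CellTiter-Fluor, viability of Gli1-Luc reporter 3T3 cells is read by fluorescence in the wells used for the Shh luciferase assay. Treatment lasts 23 hr with conditioned medium, then reagent 1 hr at 37C.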

Test [18] concerns the target Estrogen receptor (Homo sapiens) (UniProt P03372). Kind of test: qHTS assay to identify small molecule antagonists of the estrogen receptor alpha (ER-alpha) signaling pathway using the BG1 cell line in the presence of 0.1 nM 17-beta-estradiol (AID 1259244). Also: nearly all actives have a fitted effect of over 50% in size. An outline of the steps:
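After 5 days in hormone-depleted medium (charcoal-stripped serum, no phenol red), VM7Luc4E2 cells were seeded, incubated 24 h, then co-treated with compound and 0.1 nM (final) estradiol for 22 h before luminescence detection.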

The target of test [19] is Androgen receptor (Homo sapiens) (UniProt P10275). Kind of test: qHTS assay to identify small molecule antagonists of the androgen receptor (AR) signaling pathway using the MDA cell line in the presence of 0.5 nM R1881 (AID 1259243). Also: nearly all actives have a fitted effect of over 50% in size. Also: potency is read from the fitted curve at half-maximal effect. An outline of the steps:
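Steps: seed MDA-kb2 cells, incubate 5 hr at 37C; pin-transfer compounds in DMSO; add R1881 to 0.5 nM final; incubate 16 hr; add ONE-Glo, wait 30 min at room temperature; read luminescence.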

A short description of test [20]: A CellTox Green Cytotoxicity Assay to monitor cytotoxicity in HepG2 cells - 8 hour (AID 1224890). Also: nearly all actives have a fitted effect of over 45% in size. An outline of the steps: as §2

A number with no mark means an inactive call. Inconclusive results are not listed. Calls of active or inactive are those of the source. Unless noted, calls follow the shape of the dose curve; as a rule, active = well fitted curve in the direction sought with a large enough effect in the repeat runs; inconclusive = weak or mixed curves; inactive = no such curve, though single readings can be large; an effect the other way counts as inactive or inconclusive.

Chain of Estrogen receptor (Homo sapiens) (P03372 whole entry, looked up): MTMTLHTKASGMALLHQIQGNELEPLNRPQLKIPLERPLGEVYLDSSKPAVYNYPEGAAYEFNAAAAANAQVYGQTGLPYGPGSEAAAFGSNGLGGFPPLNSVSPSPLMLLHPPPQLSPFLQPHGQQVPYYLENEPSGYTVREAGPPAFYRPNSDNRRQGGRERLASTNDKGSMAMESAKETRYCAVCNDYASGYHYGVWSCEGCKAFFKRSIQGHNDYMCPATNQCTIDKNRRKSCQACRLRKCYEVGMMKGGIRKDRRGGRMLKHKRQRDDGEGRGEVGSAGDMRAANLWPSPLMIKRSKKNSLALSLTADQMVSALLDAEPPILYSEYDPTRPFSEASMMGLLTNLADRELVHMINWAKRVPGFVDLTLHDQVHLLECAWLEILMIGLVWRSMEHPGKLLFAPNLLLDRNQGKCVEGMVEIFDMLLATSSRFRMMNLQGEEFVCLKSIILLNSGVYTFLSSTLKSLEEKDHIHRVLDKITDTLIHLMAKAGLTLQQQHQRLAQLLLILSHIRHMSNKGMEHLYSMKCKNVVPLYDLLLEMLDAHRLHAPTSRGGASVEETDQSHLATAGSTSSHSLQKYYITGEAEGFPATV
Chain of Androgen receptor (Homo sapiens) (P10275 whole entry, looked up): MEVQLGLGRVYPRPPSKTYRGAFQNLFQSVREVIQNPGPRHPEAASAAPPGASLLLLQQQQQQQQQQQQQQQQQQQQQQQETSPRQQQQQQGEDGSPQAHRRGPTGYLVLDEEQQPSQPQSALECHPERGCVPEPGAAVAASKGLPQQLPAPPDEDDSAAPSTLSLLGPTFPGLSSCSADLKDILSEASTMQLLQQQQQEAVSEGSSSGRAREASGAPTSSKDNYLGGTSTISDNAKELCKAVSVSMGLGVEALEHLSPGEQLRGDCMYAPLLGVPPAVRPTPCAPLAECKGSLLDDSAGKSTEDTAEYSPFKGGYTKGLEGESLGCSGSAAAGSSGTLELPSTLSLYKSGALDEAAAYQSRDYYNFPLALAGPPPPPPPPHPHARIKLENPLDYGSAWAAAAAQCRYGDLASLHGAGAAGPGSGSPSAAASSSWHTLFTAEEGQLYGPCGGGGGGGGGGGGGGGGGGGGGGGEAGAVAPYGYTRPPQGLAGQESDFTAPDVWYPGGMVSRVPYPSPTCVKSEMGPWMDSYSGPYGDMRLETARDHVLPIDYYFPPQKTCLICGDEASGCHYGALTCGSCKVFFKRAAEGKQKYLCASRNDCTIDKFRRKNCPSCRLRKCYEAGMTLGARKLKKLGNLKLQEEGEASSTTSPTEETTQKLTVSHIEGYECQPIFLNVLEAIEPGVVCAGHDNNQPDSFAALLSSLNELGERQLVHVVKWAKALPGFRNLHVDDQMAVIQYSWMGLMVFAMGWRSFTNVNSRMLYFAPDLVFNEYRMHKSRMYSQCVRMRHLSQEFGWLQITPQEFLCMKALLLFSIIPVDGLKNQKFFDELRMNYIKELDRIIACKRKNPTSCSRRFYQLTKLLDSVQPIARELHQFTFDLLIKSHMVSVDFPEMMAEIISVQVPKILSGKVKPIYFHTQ

Regarding `OC(C#CCN1CCCC1)(c1ccccc1)c1ccccc1`, the Potency entry in test [1], in test [2], in [3], in test [4], in [5] and in [6] was “inactive” throughout. Moreover, the Potency entry in test [7], in test [8], in [9], in test [10], in [11] and in test [12] was “inactive” each time. For the same compound, the Potency result in test [13], in test [14] and in [15] was “inactive” throughout. The call in [16] was inactive.

As to `CC(=O)[O][Al]`, the Potency entry in [1], in test [2], in test [3], in [4], in test [5] and in [6] was “inactive” each time. The Potency entry in [7], in [8], in test [9], in test [10], in [11] and in test [13] was “inactive” in each case. The Potency entry in test [14], in test [15] and in test [17] was “inactive” in each case. Further, in [16], the outcome was inactive.

With `C=C1[C@H]2CC[C@@H]3[C@H]2C(C)(C)CCC[C@]13C`, the Potency entry in test [1], in [2], in test [3], in test [4], in [5] and in [6] was “inactive” in each case. The Potency entry in test [7], in test [9], in [10], in [11], in test [18] and in [13] was “inactive” throughout. For the same compound, the Potency result in test [14], in [15] and in [17] was “inactive” each time. In addition, the call in test [16] was inactive.

For `CN(C)CCOC(c1ccccc1)c1ccc(Br)cc1` (centres undefined), the Potency result in [1], in test [2], in test [4], in test [5], in test [6] and in test [7] was “inactive” in each case. Also, the Potency entry in test [8], in test [9], in [10], in test [11], in [19] and in [18] was “inactive” throughout. Moreover, the Potency result in [13], in test [14] and in [17] was “inactive” each time. Besides, the Potency in test [3] was 23.9 µM (active). The result in [16] was inactive.

Consider `Cc1ccc(N=Nc2c(O)c(C(=O)O)cc3ccccc23)c(S(=O)(=O)O)c1`, for which the Potency result in test [1], in test [2], in test [3], in [4], in test [5] and in [6] was “inactive” in each case. For the same compound, the Potency entry in test [7], in test [8], in test [9], in test [20], in test [13] and in [14] was “inactive” throughout. For the same compound, the Potency is 11.8 µM (active) in test [11] and 13.3 µM (active) in [17]. Besides, in test [16], the call was inactive.

On to `NCCCN1CCOCC1`, for which the Potency result in test [1], in test [2], in [3], in [4], in [5] and in [6] was “inactive” throughout. Moreover, the Potency result in test [7], in test [8], in test [9], in [10], in test [11] and in [19] was “inactive” throughout. Besides, the Potency result in test [18], in test [13], in test [14], in test [15] and in [17] was “inactive” each time. Besides, the call in [16] was inactive.

On to `CCCCCCCCCOS(=O)(=O)O`, for which the Potency result in test [1], in test [2], in test [3], in [4], in test [5] and in test [6] was “inactive” in each case. Also, the Potency result in [7], in [9], in [20], in test [10], in test [11] and in test [18] was “inactive” each time. Also, the Potency result in [13], in [14], in [15] and in test [17] was “inactive” throughout. Further, in test [16], the compound was classed as inactive.

As to `CN1CCC(=C2c3ccccc3Sc3ccccc32)CC1`, the Potency result in [1], in test [2], in test [4], in test [5], in test [6] and in test [7] was “inactive” each time. In addition, the Potency result in test [8], in [20], in [10], in [11], in test [18] and in [13] was “inactive” in each case. The Potency result in test [14], in [15] and in test [17] was “inactive” throughout. The values for the Potency in test [3], in test [19] and in test [12] were 23.9 µM (active), 23.7 µM (active) and 10 µM (active), respectively. For the same compound, the result in test [16] was inactive.

The values are drawn from PubChem BioAssay (Tox21).
